Outcome and AC50 data for 40 compounds are collected here from PubChem BioAssay (EPA / NIEHS).

Molecules are shown by their SMILES. Calls of active or inactive are those of the source. How the source made its calls: active means hit-call score of the fitted dose curve at least 0.9, where 1 is the maximum; inactive means score below 0.9.

The nature of this assay: ATG_SREBP_CIS: Attagene CIS-FACTORIAL HepG2 Assay for human Sterol Regulatory Element Binding (SREBP) (AID 2282962). The settings on record: HepG2 Attagene cis-factorial SREBP reporter, mRNA; actives raise or lower the signal. As for the experimental part:
ATG_CIS is a cell-based, multiplexed-readout assay that uses HepG2, a human liver cell line, with measurements taken at 24 hours after chemical dosing in a 24-well plate.ATG_SREBP_CIS is one of 52 assay component(s) measured or calculated from the ATG_CIS assay. It is designed to make measurements of mRNA induction, a form of inducible reporter, as detected with fluorescence intensity signals by Reverse transcription polymerase chain reaction (RT-PCR) and Capillary electrophoresis technology.Data from the assay component ATG_SREBP_CIS was analyzed into 1 assay endpoint. This assay endpoint, ATG_SREBP_CIS, was analyzed with bidirectional fitting relative to DMSO as the negative control and baseline of activity. Using a type of inducible reporter, measures of mRNA for gain or loss-of-signal activity can be used to understand the reporter gene at the transcription factor-level as they relate to the gene SREBF1. Furthermore, this assay endpoint can be referred to as a primary readout, because this assay has produced multiple assay endpoints where this one serves a reporter gene function. To generalize the intended target to other relatable targets, this assay endpoint is annotated to the dna binding intended target family, where the subfamily is basic helix-loop-helix leucine zipper.
Human liver HepG2 cells are transiently transfected with multiple reporter transcription units (MRTUs) in 6-well plates using FuGene 6 reagent (Roche; 3 ml FuGene/1 mg DNA). The MRTU constructs are regulated by a cis-regulating element (promoter). […] A major difference between the CIS and TRANS system is that in CIS activities of endogenous TFs are measured, whereas the TRANS assay evaluates changes in activities of exogenous, chimeric NR-Gal4 proteins. […] At the end of 24 hour incubation, total RNA was isolated using TriZol reagent (Invitrogen). The isolated RNA is then reverse-transcribed using oligo(dT) primer and Mo-MLV reverse transcriptase (Invitrogen) with DNAse I (Ambion) treatment for 30 min. The one-tenth of the produced cDNA was amplified by PCR using Taq DNA polymerase (Invitrogen) and two reporter sequence-specific primers. The PCR products were fluorescently labeled by primer extension with 6-arboxyfluorescein (6-FAM) 5'-labeled reporter sequence-specific primer (2 min at 95 C, 20 s at 68 C and 10 min at 72 C) and these products were digested with 5U of HpaI (New England Biolabs) for 2h at 37 C. The fragments were purified using Qiaquick PCR columns (Qiagen), analyzed on an ABI 3130xL genetic analyzer (Applied Biosystems) with peak positions identified by using a set of X-rhodamine (ROX)-labeled MapMarker1000 molecular weight standards (BioVentures). The raw capillary electrophoresis data was processed using Attagraph software (Attagene).
Take `CCCN(CCC)S(=O)(=O)c1ccc(C(=O)O)cc1`: the compound was classed as inactive.

Consider `CC(C)=CCCC(C)CCOC=O` (stereo not given), for which the compound was called inactive.

Turning to `CCc1cc(Cc2cc(CC)cc(C(C)(C)C)c2O)c(O)c(C(C)(C)C)c1`, the result was inactive.

As to `CCOC(=O)CC(C)O` (stereo not given), the compound was called inactive.

For `OCCOCCN1CCN(C2=Nc3ccccc3Sc3ccccc32)CC1`, the compound was called inactive.

Consider `C=C[Si]1(C)O[Si](C)(C=C)O[Si](C)(C=C)O[Si](C)(C=C)O1` (stereo not given), for which the call was inactive.

For the compound `C1=CC2C3C=CC(C3)C2C1` (stereo not given), the compound was classed as inactive.

Consider `C[C@H]1C[C@@H](O)CC(C)(C)C1`, for which the outcome was inactive.

On to `COc1ccc(OC)c(N=Nc2c(O)ccc3ccccc23)c1`, for which the result was inactive.

One may read the AC50 as the midpoint of the concentration-response curve, whichever way the signal moves. As for `Cc1cc(=O)oc2cc(N(C)C)ccc12`, the AC50 was 100 µM (active).

For the compound `Clc1cc(Cl)c(-c2c(Cl)c(Cl)cc(Cl)c2Cl)cc1Cl`, the AC50 was 50 µM (active).

Turning to `O=C1OC[C@H](Cc2cccc(O)c2)[C@H]1Cc1cccc(O)c1`, the result was inactive.

`CCCCCCCCCC(=O)OC`: the compound was classed as inactive.

Take `COc1ccc(CCC(C)=O)cc1`: the compound was called inactive.

Regarding `C[Si](C)(C)O[Si](C)(C)C`, the compound was classed as inactive.

For `CC1(C)CCC[C@]2(C)[C@H]3CCO[C@]3(C)CC[C@@H]12`, the concentration at half-maximal activity (AC50) was 145 µM (active).

Take `C=CC(C)C#N` (stereo not given): the compound was classed as inactive.

On to `C=C(C)C(=O)OCCOCCOCCOCCOC(=O)C(=C)C`, for which the compound was called inactive.

As to `CCCCCCCCCCCCN1CCCCCC1=O`, the result was inactive.

Turning to `OCc1cccc(Oc2ccccc2)c1`, the compound was classed as inactive.

Consider `CC(C)(C)C1=CC(=O)C(C(C)(C)C)=CC1=O`, for which the half-maximal activity concentration (AC50) was 25.7 µM (active).

In the case of `CC=Cc1ccc(OCC)c(O)c1`, the compound was classed as inactive.

In the case of `IC(I)I`, the outcome was inactive.

In the case of `C=C(CC(=O)O)C(=O)O`, the outcome was inactive.

`COc1cccc(OC)c1O`: the compound was called inactive.

Consider `c1ccc(Oc2ccccc2)cc1`, for which the outcome was inactive.

With `Cc1cc(C)nc(NS(=O)(=O)c2ccc(N)cc2)n1`, the result was inactive.

As to `CC(C)(C)CC(C)(C)c1ccc(OCCOCC[N+](C)(C)Cc2ccccc2)cc1`, the AC50 was 8.35 µM (active).

With `CCc1ccc(O)cc1`, the outcome was inactive.

Consider `c1ccc(CN(Cc2ccccc2)Cc2ccccc2)cc1`, for which the result was inactive.

As to `CCCC(C)=O`, the result was inactive.

Consider `CCC(C)=O`, for which the compound was called inactive.

Consider `CC(=O)OCCCc1ccccc1`, for which the compound was classed as inactive.

As for `CC[N+](C)(CC)CC`, the compound was called inactive.

Consider `Nc1ccccc1[N+](=O)[O-]`, for which the result was inactive.

Consider `Cc1[nH]c(=O)c(C#N)cc1-c1ccncc1`, for which the result was inactive.

On to `O=C1NC2NC(=O)NC2N1` (stereo not given), for which the result was inactive.

On to `C/C=C(\C)C(=O)OCCc1ccccc1`, for which the outcome was inactive.

`ON=C1CCCCC1`: the outcome was inactive.

In the case of `NCC1CCCC(CN)C1` (stereo not given), the compound was called inactive.
